# The source made the active and inactive calls. Cut-off read from the data, not from the text of the source: active = log2 fold change growth below about -1.8; inactive = the rest.
# Experiment: anthelmintic activity against nematode growth – whole organism, log2 fold change (AID 1259336);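 note: growth scored by imaging after five days at 20 °C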
# Details: C. elegans growth, anthelmintic screen; active compounds read low
row,SMILES,log2 fold change growth
1,CNC(=O)c1cc(S(=O)(=O)N2CCN(c3ccccn3)CC2)cs1,-0.156 (inactive)
2,O=C1N(Cc2cc3ccccc3s2)C[C@H]2CN(Cc3ccccc3)CCN12,-0.864 (inactive)
3,CC(=O)NC[C@H]1CN(c2ccc(-c3ccc(CO)cc3)c(F)c2)C(=O)O1,0.592 (inactive)
4,NC(N)=Nc1ccc(-c2ccc(-c3ccc(N=C(N)N)c(Cl)c3)o2)cc1Cl,-0.555 (inactive)
5,Cn1ncc2c(N3CCOCC3)nc(NCCc3c[nH]c4ccccc34)nc21,0.0196 (inactive)
6,COc1cc(C(F)(F)F)nc2ccc(C)c(N)c12,0.198 (inactive)
7,CC(=O)Nc1ccc(-c2noc(C[C@H]3CCCN(Cc4cccc(F)c4C)C3)n2)cc1,0.251 (inactive)
8,Clc1ccc(-n2cc(COc3ccnc4ccccc34)nn2)cc1,-5.7 (active)
9,CCc1c(C)nc(-n2nc(C)cc2NC(=O)c2ccccc2SC)[nH]c1=O,-0.0348 (inactive)
10,FC(F)(F)c1nnc2ccc(Cl)nn12,-0.128 (inactive)
11,Cc1cc(C)n2nc(C(=O)Nc3cc(C(F)(F)F)ccc3N3CCOCC3)nc2n1,0.174 (inactive)
12,Clc1ccc(CN2CCN(C3=NCCN3)CC2)cc1Cl,0.0846 (inactive)
13,COc1ccc(-c2nnc3ccc(-c4cccc(C(C)C)c4)cn23)cc1OC,-0.151 (inactive)
14,CC(C)(C)n1nc(Cc2cccc3ccccc23)c2c(N)ncnc21,-0.527 (inactive)
15,CCCc1ccc(S(=O)(=O)Nc2ccc(CN3CCN(CC4CC4)CC3)cc2)cc1,0.319 (inactive)
16,Cc1cc(NCCc2ccccc2)nc(/N=C(\N)Nc2ccc(Cl)cc2)n1,0.186 (inactive)
17,Nc1ncnc2c1ncn2[C@@H]1O[C@H](COS(=O)(=O)NC(=O)c2ccccc2O)[C@@H](O)[C@H]1O,0.353 (inactive)
18,COc1cc(C2=NCCN2)ccc1-n1cc(-c2cccc(C3=NCCN3)c2)nn1,-0.901 (inactive)
19,Cc1cc(NC(=O)c2ccc(Oc3ccc(Cl)cc3O)o2)no1,0.201 (inactive)
20,C[C@H](C(N)=O)N1CCCC[C@H]1c1ccc(OCc2cccc(F)c2)cc1,-0.0659 (inactive)
21,CC(C)(C)C1CCC(CC2=C(O)c3ccccc3C(=O)C2=O)CC1 (centres undefined),-0.0767 (inactive)
22,O=C(NCCc1c[nH]c2ccccc12)c1cc2ccccc2oc1=O,0.481 (inactive)
23,COc1ccc(C2=NN(C3CCCCCC3)C(=O)[C@@H]3CC=CC[C@H]23)cc1OCCCCOc1ccc(-c2nn[nH]n2)cc1,-0.0946 (inactive)
24,CCN(CC)C(=O)N1CCN(C)CC1,0.355 (inactive)

# Reference: PubChem BioAssay AID1259336 (Sattelle Laboratory, UCL Respiratory, Division of Medicine, …, 2017)
